{"source": "PubChem BioAssay (Tox21)", "note": "Active and inactive are the calls of the source. The call rests on the fitted dose curve. On the % scale 0 is the no-effect control and ±100 the full control effect; potency means the concentration at half of the fitted maximal effect.", "data": [{"target": "Acetylcholinesterase (Homo sapiens) (UniProt P22303)", "sequence (P22303 whole entry, looked up)": "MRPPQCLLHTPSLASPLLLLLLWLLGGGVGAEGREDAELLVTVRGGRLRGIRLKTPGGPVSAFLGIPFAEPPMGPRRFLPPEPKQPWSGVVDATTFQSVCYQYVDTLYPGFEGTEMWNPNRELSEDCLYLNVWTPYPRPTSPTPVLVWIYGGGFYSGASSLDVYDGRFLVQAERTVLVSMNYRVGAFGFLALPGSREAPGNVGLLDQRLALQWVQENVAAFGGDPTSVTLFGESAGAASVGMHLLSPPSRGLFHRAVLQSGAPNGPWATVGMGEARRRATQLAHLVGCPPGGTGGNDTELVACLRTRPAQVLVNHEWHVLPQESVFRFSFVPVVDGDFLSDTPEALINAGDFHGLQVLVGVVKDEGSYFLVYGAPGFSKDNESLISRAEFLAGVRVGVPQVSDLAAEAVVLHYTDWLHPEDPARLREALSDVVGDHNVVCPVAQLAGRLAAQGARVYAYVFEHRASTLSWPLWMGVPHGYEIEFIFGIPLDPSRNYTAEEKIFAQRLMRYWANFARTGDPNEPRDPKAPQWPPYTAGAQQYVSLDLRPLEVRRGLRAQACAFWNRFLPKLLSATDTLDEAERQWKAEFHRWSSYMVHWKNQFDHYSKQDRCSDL", "test": "Acetylcholinesterase (AChE) small molecule antagonists: enzyme-based qHTS assay (AID 1347397); further: nearly all actives have a fitted effect of over 55% in size", "details": "Potency: AChE enzyme activity inhibition; series mostly up to 115 µM; activity change, negative = inhibition: at the top concentration", "text": "National Center for Advancing Translational Sciences [NCATS]\nDivision of Preclinical Innovation [DPI]\nU.S. Environmental Protection Agency [EPA]\nNational Institutes of Environmental Health Sciences [NIEHS]\nNational Toxicology Program [NTP]\nU.S. Food and Drug Administration [FDA]\nAcetylcholinesterase (AChE) is the primary cholinesterase in the body that hydrolyzes a key neurotransmitter, acetylcholine. Inhibition of AChE activity can lead to neurotoxicity. The known inhibitors include organophosphorous pesticides (OP), chemical warfare agents, drugs, and various phytochemicals.\nAn enzyme-based assay with the recombinant human AChE and Amplite Colormetric acetylcholinesterase assay kit (AAT Bioquest, Sunnyvale, CA) was used to evaluate the chemicals in the Tox21 10K library that inhibit AChE activity. The assay uses 5, 5-dithiobis-(2-nitrobenzoic acid) (DTNB) to quantify the thiocholine produced from the hydrolysis of acetylthiocholine by AChE.\nTox21 Assay Protocol Summary:\nFor the enzyme-based AChE assay, recombinant human AChE (50 mU/mL) in 4 uL/well was dispensed into black, clear-bottom 1536-well plates using a Multidrop Combi dispenser (Thermo Scientific, MA). Then, 23 nL of compound or DMSO (vehicle control) was transferred into the assay plates by a Pintool Station (Wako Automation, CA). The plates were incubated for 30 min at room temperature, followed by the addition of 4 uL of colorimetric detection cocktail solution (DTNB, acetylthiocholine) into each well using a Flying Reagent Dispenser (Beckman Coulter, CA) and then 10 min incubation at room temperature.", "values": [{"smiles": "O=C1OC(=O)C2C1C1(Cl)C(Cl)=C(Cl)C2(Cl)C1(Cl)Cl", "note": "(stereo not given)", "activity change, negative = inhibition": "0.682% (inactive)"}, {"smiles": "Cc1cc(C)c(C(=O)P(=O)(C(=O)c2c(C)cc(C)cc2C)c2ccccc2)c(C)c1", "activity change, negative = inhibition": "0.485% (inactive)"}, {"smiles": "CCN(CC)C(=O)[C@@H]1C=C2c3cccc4[nH]cc(c34)C[C@H]2N(C)C1", "Potency": "104 µM (active)"}, {"smiles": "Cc1ncc2n1-c1ccc(Cl)cc1C(c1ccccc1F)=NC2", "activity change, negative = inhibition": "0% [at 53 µM] (inactive)"}, {"smiles": "COc1ccc2c(c1OC)CN1CCc3cc4c(cc3C1C2)OCO4", "note": "(stereo not given)", "Potency": "5.49 µM (active)"}, {"smiles": "CCCCC(=O)Cl", "activity change, negative = inhibition": "2.06% (inactive)"}, {"smiles": "O=[N+]([O-])c1cccc2cccnc12", "activity change, negative = inhibition": "-2.45% (inactive)"}, {"smiles": "CNC(=O)N(C)c1nc2ccccc2s1", "activity change, negative = inhibition": "0.132% (inactive)"}, {"smiles": "CCCSC(=O)N(CCC)CCC", "activity change, negative = inhibition": "-0.0355% (inactive)"}, {"smiles": "CCOP(=S)(OCC)SCSP(=S)(OCC)OCC", "Potency": "63.3 µM (active)"}, {"smiles": "CS(=O)(=O)c1cc(C(F)(F)F)ccc1C(=O)c1cnoc1C1CC1", "activity change, negative = inhibition": "-0.127% (inactive)"}, {"smiles": "CC1CN1P(=O)(N1CC1C)N1CC1C", "note": "(stereo not given)", "activity change, negative = inhibition": "0.71% (inactive)"}, {"smiles": "N#CC(O)c1ccccc1", "note": "(stereo not given)", "activity change, negative = inhibition": "-0.409% (inactive)"}, {"smiles": "COP(N)(=S)Oc1ccccc1C(=O)OC(C)C", "note": "(stereo not given)", "activity change, negative = inhibition": "-0.645% (inactive)"}, {"smiles": "C[C@H]1CCC[C@H](O)CCCCCc2cc(O)cc(O)c2C(=O)O1", "activity change, negative = inhibition": "-3.13% (inactive)"}, {"smiles": "CCOC(=O)N(C)C(=O)CSP(=S)(OCC)OCC", "activity change, negative = inhibition": "-5.45% (inactive)"}, {"smiles": "c1cc[c]([Hg][c]2ccccc2)cc1", "activity change, negative = inhibition": "-3.7% (inactive)"}, {"smiles": "COc1cc2c(cc1OC)[C@@]13CCN4CC5=CCO[C@H]6CC(=O)N2[C@H]1[C@H]6[C@H]5C[C@H]43", "activity change, negative = inhibition": "-0.774% (inactive)"}, {"smiles": "N#CC(Cl)(Cl)Cl", "activity change, negative = inhibition": "0.709% (inactive)"}, {"smiles": "CCN(CC)C(C)C(=O)c1ccccc1", "note": "(stereo not given)", "activity change, negative = inhibition": "0.182% [at 53 µM] (inactive)"}, {"smiles": "CC1COC2(c3ccccc3Cl)c3cc(Cl)ccc3NC(=O)CN12", "note": "(stereo not given)", "activity change, negative = inhibition": "-2.04% [at 53 µM] (inactive)"}, {"smiles": "CCOP(=O)(N=C1SCCS1)OCC", "activity change, negative = inhibition": "-8.51% (inactive)"}, {"smiles": "[As]#[In]", "activity change, negative = inhibition": "0.964% (inactive)"}, {"smiles": "CCCCOC(=O)c1ccccc1C(=O)O", "activity change, negative = inhibition": "-0.657% (inactive)"}, {"smiles": "CCC1(c2ccccc2)C(=O)NC(=O)NC1=O", "activity change, negative = inhibition": "0% (inactive)"}, {"smiles": "CCCSP(=O)(OCC)Oc1ccc(Br)cc1Cl", "note": "(stereo not given)", "Potency": "3.87 µM (active)"}, {"smiles": "CN(C)CCc1ccc(O)cc1", "activity change, negative = inhibition": "0.405% [at 53 µM] (inactive)"}, {"smiles": "O=C(NCO)NCO", "activity change, negative = inhibition": "0.395% (inactive)"}, {"smiles": "O=C(Cc1ccccc1)OCc1ccccc1", "activity change, negative = inhibition": "0.872% (inactive)"}, {"smiles": "O=C(CCCN1CCC(n2c(=O)[nH]c3ccccc32)CC1)c1ccc(F)cc1", "activity change, negative = inhibition": "-0.139% [at 53 µM] (inactive)"}, {"smiles": "O=NN1CCCCC1", "activity change, negative = inhibition": "0.945% (inactive)"}, {"smiles": "CCOP(=S)(OCC)Oc1ncn(-c2ccccc2)n1", "Potency": "71 µM (active)"}, {"smiles": "ClCC(Cl)(Cl)Cl", "activity change, negative = inhibition": "-2.73% (inactive)"}, {"smiles": "CC(CCc1ccccc1)NC(C)C(O)c1ccc(O)cc1", "note": "(stereo not given)", "activity change, negative = inhibition": "1.56% [at 53 µM] (inactive)"}, {"smiles": "CCOC(=O)C1(c2ccccc2)CCN(CCc2ccc(N)cc2)CC1", "activity change, negative = inhibition": "0.206% [at 53 µM] (inactive)"}, {"smiles": "CC(=O)CCc1ccc2c(c1)OCO2", "activity change, negative = inhibition": "0.545% (inactive)"}, {"smiles": "CCOP(=S)(OCC)SCSc1ccc(Cl)cc1", "activity change, negative = inhibition": "-21.3% (inactive)"}, {"smiles": "CN(N=O)C(N)=O", "activity change, negative = inhibition": "0.275% (inactive)"}, {"smiles": "O=C(O)c1ccc2[nH]cc(CCCCN3CC=C(c4ccccc4)CC3)c2c1", "activity change, negative = inhibition": "-0.27% [at 53 µM] (inactive)"}, {"smiles": "CC(C)CC#N", "activity change, negative = inhibition": "-2.33% (inactive)"}]}]}
